Screening results as filed in PubChem BioAssay.
PTHR1 agonist: qHTS for PTHR1 Agonists: Primary Screen | HEK293 GP2 PTHR1 cells, GloSensor cAMP luminescence, 1 h | Potency, µM (titrated, usually from 115 µM), for inactives: at the highest dose activation, hits mostly activators | hit rate 0.075% among 410,000 | AID 743266, 2014; also: potency is read from the fitted curve at half-maximal effect; nearly all actives have a fitted effect of over 55% in size
Target sequence (Q03431 whole entry, looked up): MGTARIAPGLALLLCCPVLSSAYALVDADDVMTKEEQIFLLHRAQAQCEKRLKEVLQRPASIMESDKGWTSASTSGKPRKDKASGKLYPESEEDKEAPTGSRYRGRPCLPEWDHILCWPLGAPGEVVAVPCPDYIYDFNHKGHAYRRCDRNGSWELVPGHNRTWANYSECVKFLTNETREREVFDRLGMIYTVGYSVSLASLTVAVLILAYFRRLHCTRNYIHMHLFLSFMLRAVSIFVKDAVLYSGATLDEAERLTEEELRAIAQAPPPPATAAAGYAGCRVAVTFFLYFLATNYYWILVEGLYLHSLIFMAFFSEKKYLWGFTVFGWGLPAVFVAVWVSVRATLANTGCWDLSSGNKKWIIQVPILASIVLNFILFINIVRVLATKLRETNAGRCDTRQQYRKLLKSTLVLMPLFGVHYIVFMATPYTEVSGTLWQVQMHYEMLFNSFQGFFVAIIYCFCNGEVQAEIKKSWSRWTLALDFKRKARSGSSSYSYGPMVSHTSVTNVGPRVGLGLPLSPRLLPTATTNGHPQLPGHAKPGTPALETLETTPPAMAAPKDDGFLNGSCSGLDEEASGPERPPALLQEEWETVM
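HEK-293-derived GP2 cells expressing PTHR1 and a GloSensor cAMP reporter, 3,000/well, plated overnight, given luciferin plus IBMX (each 0.5 mM as added) for 1 h at 37 °C, then compound for 1 h at 37 °C. Luminescence was read after 15 min at room temperature.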
Giardia killer: Small Molecules that selectively kill Giardia lamblia: qHTS | activity change, % at 7.66 µM, hits read low | hit rate 0.15% among 340,000 | AID 540267, 2011 | Giardia lamblia trophozoite viability; in the data active = activity change below about -80%;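 also: parasites exposed to compound for two days anaerobically before the ATP read; % is scaled to controls: 0 for no effect and ±100 for the full control effect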
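Media and compound were dispensed first, then trophozoites at 100 cells/well; plates sat 48 hrs at 37 deg C without oxygen before ATP luminescence reagent was added and read after 15-30 min at room temperature.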
PINK1 modulator: A Quantitative High throughput Screen to Identify Chemical Modulators of PINK1 Expression; Potency, µM (highest dose often 76.6 µM), for the others: top-dose activation (PINK1 increase), most hits filed as activators; hit rate 0.2% among 410,000; PINK1 immunofluorescence, high-content cytometry, 24 h; active = well fitted activation curve with a large enough effect; cell line not stated here; also: potency is read from the fitted curve at half-maximal effect; % of control where 0% means no effect; nearly all actives have a fitted effect of over 65% in size
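PINK1 protein, normally rapidly degraded, was detected by immunofluorescence after 24 hour compound treatment of a stable cell line. Titration data (5 concentrations) came from laser-scanning cytometry, with CCCP-treated wells as controls.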
ALOX12 inh: Primary qHTS assay for inhibitors of human arachidonate 12S-lipoxygenase (ALOX12): Round 2; Polyunsaturated fatty acid lipoxygenase ALOX12 (Homo sapiens), P18054; purified 12hLO, xylenol orange hydroperoxide absorbance; Potency, µM (doses to about 108 µM), for inactives: top-dose activity change, negative = inhibition, hits mostly inhibitors; hit rate 1.1% among 580,000; AID 1671190, 2021; also: potency is read from the fitted curve at half-maximal effect; % is scaled to controls: 0 for no effect and ±100 for the full control effect
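Purified human 12hLO at 150 nM in 25 mM Hepes, 0.01% Triton X-100, pH 7.0, preincubated 15 min at room temperature with compound. Reaction started with 40 uM arachidonic acid, 30 min at room temperature. Hydroperoxide measured by Fe-xylenol orange, 573/405 nm absorbance ratio.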
ERG Ets-DNA blk: qHTS for Small Molecule Inhibitors of the ERG Ets/DNA interaction; Transcriptional regulator ERG (Homo sapiens), P11308; fluorescence polarization, His-ERG Ets domain / labelled DNA; Potency, µM (titrated, usually from 76.9 µM), for inactives: at the highest dose FP activity, negative = inhibition, most hits filed as inhibitors; hit rate 0.028% among 370,000; AID 624246, 2012; active = well fitted inhibition curve with a large enough effect in the polarisation, with a control signal flat; the % refers to the polarisation;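 also: polarization taken with two DNA probes labelled with fluorescein and Texas red; potency is read from the fitted curve at half-maximal effect; % of control where 0% means no effect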
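His-tagged ERG Ets domain (1 uM in the protein solution; 300mM KCl, 50mM Tris-HCl, 1mM EDTA, 1mM DTT, pH 7.5) received compound, then a probe mix of 5 nM fluorescein-DNA and 100nM Texas-615-DNA. Fluorescence polarization was read for both dyes.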
miR-21 reporter: qHTS Assay for Modulators of miRNAs and/orActivators of miR-21. 340,000 tested, under 10 active. Potency, µM (titrated, usually from 38.3 µM), without a hit: at the highest dose activity change, positive = activation, hits mostly activators. HeLa miR-21 FLuc reporter, luciferase, 48 h;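 also: % of control where 0% means no effect; miR-21 action dims this reporter so a rising signal means less miR-21 action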
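HeLa miR-21-FLuc reporter line, endogenous miR-21; 2000 cells/well in DMEM/10% FBS; compound titration up to ~40uM final, 48 h, 37 degree Celsius; luciferase detection reagent, 15 min lysis, CCD luminescence.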
* = called active by the depositor; i = inactive; ? = inconclusive; . = no result shown; ! = a repeat was not active; [ ] = another dose, or the depositor's remark. In the library only some 1.3% were active in any assay of this set; here they are far more common. Unless noted, calls follow the shape of the dose curve; as a rule, active = well fitted curve in the direction sought with a large enough effect; inconclusive = small, poorly fitted or top-dose-only effect, or another doubt; inactive = no such curve, though single readings can be large; an effect the other way counts as inactive or inconclusive.

SMILES | PTHR1 agonist | Giardia killer | PINK1 modulator | ALOX12 inh | ERG Ets-DNA blk | miR-21 reporter
CCOC(=O)c1c(NC(=O)CSc2nnc3c(n2)[nH]c2ccccc23)sc2c1CCN(C)C2 | i | 8 | 2% | 103% | -6% | .
C=CCOc1ccc(/C(O)=C2\C(=O)C(=O)N(CCCOC)C2c2ccc(O)c(OC)c2)cc1 (stereo not given) | i | 4 | 1% | ? | -11% | 1%
CCN1CCN(C(c2cccc(OC)c2)c2sc3nc(C)nn3c2O)CC1 (stereo not given) | -25% | -14 | -2% | -15% | 1% | 1%
Cc1cc(Cl)ccc1OCCCc1n[nH]c(=S)n1Cc1ccco1 | . | . | . | 18µM* | . | .
C[n+]1cnc(-c2ccccc2)cc1-c1ccccc1 | i | -3 | 5% | ? | 8% | -11%
CCCCn1c(=O)n(CCC#N)c(=O)c2c1nc(CO)n2CCC | . | . | . | 1% | . | .
O=C(Cc1ccc(Cl)cc1Cl)N1CCN(c2ccccc2O)CC1 | . | . | . | 40µM* | . | .
COC(=O)CCCCC1SCC2NC(=O)NC21O (stereo not given) | 1% | -1 | 0% | -15% | . | 2%
S=C(NCCCc1ccccc1)Nc1ccc(Cl)cc1 | -31% | -12 | ? | 40µM* | -1% | 4%
Cc1ccc(OC(C)C(=O)Nc2ccc3c(c2)n(C)c(=O)n3C)c(C)c1 (stereo not given) | i | -12 | 2% | 45µM* | -2% | 2%
Cc1ccc2c(c1)-c1[nH]c(=S)ncc1CS2 | i | -14 | -2% | 32µM* | 2% | 4%
CCN1CCN(CC(=O)Nc2ccc(Cl)c(S(=O)(=O)N(C)C)c2)CC1 | i | -2 | 0% | -25% | 3% | -9%
CCOC(=O)C1CCCN(C(=O)C2CC(c3ccc(F)c(C)c3)CN(C(=O)NC(C)C)C2)C1 (stereo not given) | . | . | . | 101% | . | .
Cc1cccc(NC(=O)CSc2cn(CC(=O)N3CCOCC3)c3ccccc23)c1 | -15% | . | 2% | -4% | 1% | -1%
S=C(NCCc1ccccc1)NC1CCCc2ccccc21 (stereo not given) | . | . | . | 14µM* | . | .
CCOC(=O)c1ccccc1NC(=O)c1cnn(-c2ccc(OC)cc2)c1C1CCN(C(=O)OC(C)(C)C)CC1 | i | . | -1% | -17% | -2% | 0%
CC(C)N1CC=C2C(C#N)=C(N)C(C#N)(C#N)C(c3ccccc3)C2C1 (stereo not given) | i | 20 | 7.9µM* | 0% | -11% | -5%
S=C(NCCc1ccccc1)NC1CCCCCC1 | -9%[57.5 µM] | -17 | -1% | ? | -5% | -38%
CCCCCNC(=O)C(c1ccc(C(F)(F)F)cc1)n1c(=O)c(-c2ccco2)nc2ccccc21 (stereo not given) | -46% | . | . | 45µM* | . | .
O=C(NCC(=O)N1CCN(c2ccccc2O)CC1)c1ccc2c(c1)OCO2 | i | -6 | -2% | 32µM* | -6% | -10%
O=c1oc2c(-c3cccc(F)c3)cc(O)cc2s1 | -68% | 20 | 0% | 35µM* | 3% | 5%
CC(C)NC(=O)COC(=O)C1CSC2(c3ccc(Br)cc3)CCC(=O)N12 (stereo not given) | -5% | 15 | -1% | 2% | -5% | -3%
O=c1c2ccc(Cl)cc2nc2n1CC/C2=C\c1cccc(O)c1 | -14% | 24 | ? | -10% | 2% | -10%
O[C@H]1CN(Cc2cccs2)[C@@H](c2ccccc2)C[C@@H]1n1cc(-c2ccc(F)cc2)nn1 | 0% | . | 29% | -11% | . | .
CNC(=O)c1ccc(Nc2cc(Nc3ccccc3S(=O)(=O)C(C)C)c3cc[nH]c3n2)nc1 | . | . | . | 0.97µM* | . | .
O=[N+]([O-])c1ccc(Cl)c(CN2CCCCCC2)c1 | -3% | 18 | 0% | 0.56µM* | 0% | 7%
